Experiments:
Details in all cases: concentration: 1 μM, replicates: in singlicate; n = 1
[1] = test system: CSF1R-autoinhibited
[2] = test system: CSF1R
[3] = test system: CSK
[4] = test system: CSNK1A1L
[5] = test system: CSNK1A1
[6] = test system: CSNK1D
[7] = test system: CSNK1E
[8] = test system: CSNK1G1
[9] = test system: CSNK1G2
[10] = test system: CSNK1G3
[11] = test system: CSNK2A1
[12] = test system: CSNK2A2
[13] = test system: T1, CTK
T1 construct: gene MATK

[14] = test system: DAPK1
[15] = test system: DAPK2
[16] = test system: DAPK3
[17] = test system: T2, DCAMKL1
T2 construct: gene DCLK1

[18] = test system: T3, DCAMKL2
T3 construct: gene DCLK2

[19] = test system: T4, DCAMKL3
T4 construct: gene DCLK3

[20] = test system: DDR1
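Further: KINOMEscan kinase panel screen.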

SMILES	%Inh [1] [%]	%Inh [2] [%]	%Inh [3] [%]	%Inh [4] [%]	%Inh [5] [%]	%Inh [6] [%]	%Inh [7] [%]	%Inh [8] [%]	%Inh [9] [%]	%Inh [10] [%]	%Inh [11] [%]	%Inh [12] [%]	%Inh [13] [%]	%Inh [14] [%]	%Inh [15] [%]	%Inh [16] [%]	%Inh [17] [%]	%Inh [18] [%]	%Inh [19] [%]	%Inh [20] [%]
Nc1n[nH]c2nnc(-c3ccccc3)cc12 [SB-517389]	0	18	0	10	0	6	28	7	0	17	0	16	0	28	0	17	11	0	29	9
Nc1nc(-c2ccc3c(N)n[nH]c3c2)cc(N2CCC[C@@H](C(=O)Nc3ccccc3)C2)n1.O=C(O)C(F)(F)F.O=C(O)C(F)(F)F [GSK2288359]	0	13	8	0	0	0	15	8	100	25	1	18	0	7	0	0	12	0	0	0
Cc1ccc(C)c(NC(=O)NCCNc2ccnc(Nc3ccc(F)cc3)n2)c1 [GSK1379878]	15	7	100	0	11	0	33	0	0	24	5	0	0	0	0	11	19	0	0	1
Cn1ccc2ncnc(Nc3ccc(Oc4cccc(Cl)c4)c(Cl)c3)c21	1	17	46	16	14	10	0	6	0	0	0	39	45	18	0	0	43	5	0	0
Cl.c1ccc(Cn2ncc3cc(Nc4ncnc5ccccc45)ccc32)cc1 [GW273749]	0	22	38	12	0	15	42	12	0	30	4	13	0	5	0	4	9	0	0	3
Cl.Cl.c1ccc(-c2cc3ccncc3cc2OC2CCNCC2)cc1 [GSK1122999]	5	49	0	23	16	0	41	14	0	27	0	27	0	93.5	66	98.8	19	0	30	9
Cn1ccc2ncnc(Oc3ccc(NC(=O)Nc4cccnc4)c(Cl)c3)c21	0	82	0	10	8	0	0	0	5	0	0	19	21	7	0	0	11	0	0	99.3
CS(=O)(=O)CCNCc1nc(-c2ccc3ncnc(Nc4ccc(OCc5cccc(F)c5)c(Cl)c4)c3c2)cs1.Cl [GW583340]	0	8	12	0	0	4	45	17	0	24	2	17	0	25	0	6	16	0	0	4
NC(=O)c1sc(-n2cnc3ccccc32)cc1OCc1ccccc1F [GSK1024306]	24	0	0	0	0	17	20	0	0	18	10	6	12	3	0	0	0	1	0	19
Cl.c1ccc(Cn2ccc3cc(Nc4ncnc5ccccc45)ccc32)cc1 [GW275568]	0	55	20	0	0	26	55	15	0	22	4	19	0	21	7	30	22	10	2	8
Cl.Fc1ccccc1COc1ccc(Nc2ncnc3ccc(-c4nnc(C(F)(F)F)o4)cc23)cc1Cl [GW424170]	0	6	0	0	0	5	22	0	0	30	0	15	0	0	0	5	10	1	7	6
CCc1nc(-c2cccc(N(C)S(=O)(=O)c3ccccc3)c2)c(-c2ccnc(Nc3ccc(N4CCN(C(C)=O)CC4)nc3)n2)s1 [GSK1645895]	0	17	50	0	0	2	55	20	0	26	18	6	0	21	0	4	10	0	4	44
CC(C)(C)OC(=O)NC1CCCN(c2cc(-c3ccc4c(N)n[nH]c4c3)nc(N)n2)C1 (stereo not shown) [GSK2286096]	0	10	0	0	0	5	18	24	0	24	0	5	0	18	0	12	10	0	0	0
OCCOCCn1ccc2ncnc(Nc3ccc(Oc4cccc(Cl)c4)c(Cl)c3)c21	0	0	0	0	0	0	0	0	0	0	0	0	0	0	0	0	36	0	0	0
C[C@H]1CC[C@@H](C(=O)Nc2ccccc2)CN1c1cc(-c2ccc3c(N)n[nH]c3c2)nc(N)n1 [GSK2283293]	26	0	0	16	0	0	7	7	0	7	12	0	0	7	0	0	23	0	8	0
Nc1nccc2scc(-c3ccc4c(c3)CCN4C(=O)Cc3cc(F)ccc3F)c12 [GSK2587663]	0	67	0	1	0	14	62	0	0	10	0	7	0	27	2	7	14	8	11	10
Nc1nc(-c2ccc3c(N)n[nH]c3c2)cc(N2CCCCC2)n1 [GSK2228768]	0	1	0	1	0	11	0	0	0	4	0	12	0	3	0	6	0	15	0	0
Fc1cccc(COc2ccc(Nc3ncnc4sc(-c5ccc[nH]5)cc34)cc2Cl)c1 [GW707818]	28	17	13	0	0	9	8	0	3	31	0	0	0	28	0	22	28	0	30	4
COc1ccc(Nc2nccc(N3CCC(NC(=O)c4cccc(NC(C)=O)c4)C3)n2)cc1 (stereo not shown) [GSK1379732]	49	1	0	7	0	13	16	9	0	24	0	1	0	0	13	18	0	0	7	0
Fc1ccc(Nc2nccc(-c3c(-c4ccc(Cl)cc4)nn4ncccc34)n2)cc1F [GW829058]	0	14	28	3	32	60	22	0	2	0	0	24	30	1	0	8	25	11	0	87

From publication PMC5540273 (PLoS ONE, 2017)
